High-throughput results: PubChem, National Center for Advancing Translational Sciences (NCATS)
Pf growth 96h: inhibits malaria parasite growth, 96 h. hit rate 6.9% among 320,000. Potency, µM (highest dose often 28.7 µM), for the others: top-dose activity change, negative = inhibition, most hits filed as inhibitors. P. falciparum luciferase reporter growth, 96 h; also: potency is read from the fitted curve at half-maximal effect; % is scaled to controls: 0 for no effect and ±100 for the full control effect
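Luminescence readout: decreased luciferase signal marks inhibited growth of reporter-expressing P. falciparum in infected red cells (2% hematocrit, 0.05% parasitemia final), exposed to compound two generations (96 h, 37 C, 5% CO2).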
Sm TGR inh: blocks Schistosoma mansoni thioredoxin glutathione reductase. Potency, µM (series often up to 114 µM), without a hit: top-dose activity change, negative = inhibition, actives largely listed as inhibitors. AID 485364. purified TGR, DTNB reduction, TNB absorbance 405 nm. Q962Y6. hit rate 3% among 360,000; also: potency is read from the fitted curve at half-maximal effect; % is scaled to controls: 0 for no effect and ±100 for the full control effect; nearly all actives have a fitted effect of over 60% in size
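Kinetic colorimetric format: TGR-catalysed, NADPH-driven DTNB reduction monitored via TNB absorbance. Enzyme dispensed at 20 nM; compound exposure 15 min at room temperature before reaction start.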
Shiga toxin inh: blocks Shiga toxin action in Vero cells; inhibition, % at 38.7 µM; Vero cells, Shiga toxin protein synthesis inhibition reporter; hit rate 9.2% among 290,000; in the data active = inhibition mostly above about 28%, no sharp cut-off; inactive = mostly below about 43%; also: 0% is about no effect
CHX counter: counter-screen for Shiga toxin inhibitors: cycloheximide protein synthesis inhibition. cell reporter, cycloheximide protein synthesis inhibition counterscreen. hit rate 12% among 300,000. max response, %. AID 2314; in the data active = max response mostly above about 13%, no sharp cut-off; inactive = mostly below about 14%; also: read at 38.3 µM for the half of the compounds with a filed dose; 0% is about no effect
Pf growth 48h: P. falciparum growth inhibition at 48 hours (one generation); hit rate 5.9% among 310,000; Potency, µM (doses to about 28.7 µM), without a hit: at the highest dose activity change, negative = inhibition, actives largely listed as inhibitors; AID 504832; P. falciparum luciferase growth in erythrocytes, 48 h; also: potency is read from the fitted curve at half-maximal effect; % is scaled to controls: 0 for no effect and ±100 for the full control effect
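Read-out is firefly luciferase luminescence from an integrated reporter in P. falciparum, so falling signal marks reduced parasite growth. Infected erythrocytes were at 2% hematocrit and 0.1% parasitemia (final) in Albumax-supplemented RPMI 1640.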
NS1 inh: blocks influenza NS1 protein function; AID 2326; Potency, µM (top dose mostly 46.1 µM), for inactives: top-dose activity, positive = more growth; hit rate 0.4% among 270,000; calls by dose curve; also: potency is read from the fitted curve at half-maximal effect; actives are rising curves; nearly all actives have a fitted effect of over 50% in size
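Read-out: OD600 growth recovery of NS1-expressing budding yeast. Cells grown overnight at 30C in -URA glucose medium, washed, resuspended and diluted 1:100 in 2% galactose assay medium, pH 6.0. Same strain lacking NS1 served as positive control.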
* marks the source's active call; other numbers are inactive results; ? = inconclusive; nt = no result given; + = active, no number; [ ] = dose if it differs, or a comment. A selection: hits, their analogues and other compounds. The true share with any hit is near 21%. Unless noted, calls follow the shape of the dose curve; as a rule, active = well fitted curve in the direction sought with a large enough effect; inconclusive = small, poorly fitted or top-dose-only effect, or another doubt; inactive = no such curve, though single readings can be large; an effect the other way counts as inactive or inconclusive.

SMILES | Pf growth 96h | Sm TGR inh | Shiga toxin inh | CHX counter | Pf growth 48h | NS1 inh
COc1ccc(-n2c(-c3ccc(C)cc3)cc3c2CC(C)(C)CC3=O)cc1Cl | nt | 4.8% | nt | nt | nt | nt
COc1ccc(C(=O)NCC2(c3ccccc3)CCCC2)c(OC)c1 | ? | 0.2% | 14.0 | -10.4 | 12.9%[0.00184 µM] | -4.8%
O=[N+]([O-])c1cc(C(F)(F)F)ccc1NCCc1c[nH]c2ccc(O)cc12 | 6.0% | -15.7% | 19.6 | 2.7 | ? | 6.9%
O=C(Nc1nc2c(F)cc(F)cc2s1)c1ccco1 | 205.4% | -2.5% | 38.2* | 36.6* | 90.8% | -88.0%
COc1cc(OC)c(NC(=O)C2=C(C)C(=O)OC23CCCCC3)cc1Cl | nt | -3.2% | nt | nt | nt | nt
C/C(=N/Nc1ccc2ccccc2n1)c1ccccc1O | nt | nt | nt | nt | nt | -9.0%
O=C(NC(=S)Nc1ccc2c(c1)OCCO2)c1ccc(F)cc1Cl | 2.1% | ? | 33.8* | 28.3* | 68.8% | 23.0%
CCN(CC)c1ccc(C(=O)OCC(=O)Nc2cccc(S(=O)(=O)NC3=NCCCCC3)c2)cc1 | ? | -0.4% | 1.3 | -1.3 | ? | 28.8%
Cc1cccc(NC2=NC(C)(C)N=C(N)N2)c1 | -22.8% | 1.9% | 30.3 | -2.3 | 0.0059µM* | 2.0%
C/C(N)=C(/C#N)C(=O)CSc1nc2cc(Cl)ccc2s1 | 44.8% | -9.3% | + | 23.9* | 22.2% | -16.6%
COc1ccc(C(C)=O)cc1CSc1nc(NCc2ccccc2)c2ccccc2n1 | nt | 2.9% | nt | nt | nt | nt
COc1ccc(S(=O)(=O)Nc2nc3ccccc3s2)cc1OC | nt | 4.4% | 30.1 | 14.5 | 37.2% | -0.7%
COc1cc(/C=N/N=C2/C(=O)Nc3ccccc32)ccc1O | ? | -13.4% | 0.0 | 23.2* | 7.1% | -18.7%
CCOC(=O)c1cccc(Nc2nc(-c3cccnc3)nc3ccccc23)c1 | 8.28µM* | 5.7% | -11.2 | -1.7 | 13.1µM* | 9.2%
CCCCc1nc2cc(C(=O)N3CCCC(OCCC)C3)ccc2o1 (centres undefined) | -8.9% | 0.0% | 103.3* | 47.5* | 7.2% | -20.5%
CCc1ccccc1NC(=O)CSc1ncc2c(n1)-c1ccccc1N(C)S2(=O)=O | nt | 2.4% | nt | nt | nt | nt
CCC1CCCCN1S(=O)(=O)c1ccc(C(=O)Nc2sc3c(c2C(N)=O)CCC3)cc1 (centres undefined) | nt | 35.5µM* | nt | nt | nt | nt
COn1c(C)c(C)c2c3nonc3ccc21 | 0.0% | 20µM* | -4.3 | 0.6 | -25.1% | -1.7%
CN(c1ccccc1C(=O)Nc1ccc2c(c1)OCCO2)S(C)(=O)=O | 130.7% | 0.8% | -3.5 | 1.1 | ? | 8.6%
Cc1cc(Cl)c(S(=O)(=O)Nc2ccc3c(c2)OCCO3)cc1OCC(=O)NC1CCCCC1 | ? | -5.2% | -2.5 | 18.7 | nt | 2.0%
CC(CS(=O)(=O)c1ccccc1[N+](=O)[O-])N1CCOCC1 (centres undefined) | 18.7% | -6.0% | -6.6 | 11.7 | 11.7µM* | nt
CCOC(=O)c1oc2ccc3c(c2c1C)C(=O)CC1(CCN(C(=O)OCC)CC1)O3 | 16.0% | -6.1% | -6.6 | -1.9 | 2.62µM* | 3.3%
Cc1cccc(OC(C)C(=O)Nc2ccccc2C(=O)N2CCCCC2)c1 (centres undefined) | -5.7% | -4.2% | 12.7 | -7.0 | -13.7% | 10.2%
CN(c1ccc(C(=O)Nc2ccc3c(c2)OCO3)cc1)S(C)(=O)=O | 99.5% | 10.2% | 61.8* | 33.2* | 65.6% | 3.8%
O=C(CSc1ccccc1)NCCSCc1ccccc1 | ? | 1.2% | 42.6 | 17.1 | 13.2% | -9.6%
CC(C)C(=O)Nc1sc2c(c1C#N)CCCCC2 | 21.2% | -20.8% | 61.8* | 23.8* | 24.8% | -6.4%
